Experimental data: PubChem BioAssay AID485344 (National Center for Advancing Translational Sciences (NCATS), 2010)
Hit rate of the full screen: of about 340,000 compounds, about 6,900 (2%) were called active. Many of the other results were omitted from the sample, so actives are more common in it than they were. Values without a mark were called inactive. Cut-off read from the data, not from the text of the source: active = inhibition above about 30%; inactive = below that, where a call was filed.

Biological target: D(2) dopamine receptor (Homo sapiens) (UniProt P14416)
Test: HTS Assay for Allosteric Antagonists of the Human D2 Dopamine Receptor: Primary Screen for Antagonists; note: 0% is about no effect
Conditions: HEK293 TREx D2 cells, calcium flux, dopamine EC80; at 10 µM; hits give high values
Excerpt: NIH Chemical Genomics Center [NCGC] NIH Molecular Libraries Probe Centers Network [MLPCN] MLPCN Grant: NS064831-01 Assay Submitter (PI): David Sibley Dopamine receptors (DARs) are involved in the etiology and/or therapy of a number of neuropsychiatric and endocrine disorders. For instance, all receptor-based antiparkinsonian drugs work via stimulating the D2 DAR subtype whereas all FDA-approved antipsychotic agents are antagonists of this receptor. […] There are three different types of allosteric modulators that we are seeking, two of which will stimulate or augment receptor signaling, allosteric agonists and potentiators, while the third, allosteric antagonists, will attenuate receptor signaling. The present primary screening assay measures compound antagonism after an EC80 addition of dopamine by tracking calcium flux in a […], inducible Hek293 Trex D2 cell line.
Freshly passaged cells are plated in 1536 well black, clear bottom plates at a density of 4000 cells/well in 3 ul of complete media containing 1x tetracycline inducer. After an overnight incubation at 30 C in 5% CO2, cells are loaded with 2 ul of the no wash Calcium Assay Kit (ABD Bioquest) and incubated at room temperature for 30 to 90 minutes. Agonist read: A 10 cycle (1 second/cycle) baseline measurement is taken and then the FDSS online 1536 pintool delivers 23 nl of compound library (as well as dopamine controls) to the plate. The plate is measured for kinetically at 1 cycle/sec for 180 seconds. Following the 180 second read, 1 ul of an EC80 (negative modulation assay) is delivered by an onboard pipette head. Measurements are taken kinetically for an additional 180 seconds.

D(2) dopamine receptor (Homo sapiens), sequence (P14416 whole entry, looked up): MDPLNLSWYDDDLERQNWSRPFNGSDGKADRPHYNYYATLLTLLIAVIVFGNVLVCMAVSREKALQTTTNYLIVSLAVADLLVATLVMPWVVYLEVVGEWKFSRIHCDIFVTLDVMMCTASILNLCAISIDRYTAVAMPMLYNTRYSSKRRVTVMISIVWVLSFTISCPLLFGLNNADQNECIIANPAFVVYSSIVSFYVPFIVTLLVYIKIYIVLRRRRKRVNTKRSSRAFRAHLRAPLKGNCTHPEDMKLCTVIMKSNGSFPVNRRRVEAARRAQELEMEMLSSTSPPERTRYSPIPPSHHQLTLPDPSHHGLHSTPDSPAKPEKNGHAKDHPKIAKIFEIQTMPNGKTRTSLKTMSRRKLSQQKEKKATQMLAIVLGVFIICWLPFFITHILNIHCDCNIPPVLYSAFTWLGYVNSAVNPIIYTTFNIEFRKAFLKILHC

Row | SMILES | inhibition
1 | COC(=O)C1=C(c2ccc(F)cc2OCc2ccccc2)C[C@@H]2CC[C@H]1N2C(=O)NCc1ccc(OC)c(OC)c1 | -1.84%
2 | O=C(O)CCn1cc(C=C2C(=O)NC(=S)NC2=O)c(-c2cccc(Br)c2)n1 | 18.3%
3 | CCOC(=O)C1(Cc2ccc(Cl)cc2)CCN(C(C)CCn2cccn2)CC1 (stereo not given) | 77.6% (active)
4 | COC(=O)C1=C(c2ccc(Cl)c(C(F)(F)F)c2)C[C@@H]2CC[C@H]1N2C(=O)NC1CC1 | -0.929%
5 | COC(=O)C1=C(c2ccc(-c3ccccc3)c(F)c2)C[C@@H]2CC[C@H]1N2C(=O)NCc1ccc(F)cc1 | -5.61%
6 | NCC(O)c1ccc(O)cc1 (stereo not given) | 32.1% (active)
7 | COc1ccc(C(=O)C2CN(C)CC2C(=O)c2ccc(OC)cc2)cc1 (stereo not given) | 4.54%
8 | Cc1cc(=O)oc2c(C)c(OCC(=O)N3CCN(Cc4ccc5c(c4)OCO5)CC3)ccc12 | 3.54%
9 | CCN1CCN(Cc2cc(OC)c3c(c2)OCO3)CC1 | -21.1%
10 | COC(=O)C1=C(c2ccccc2OCc2ccccc2)C[C@@H]2CC[C@H]1N2C(=O)NCc1ccc(OC)cc1 | -2.56%
11 | CCc1ccc(OCC(=O)N2CCN(CC(=O)Nc3ccccc3Cl)CC2)cc1 | -8.62%
12 | CC(C)c1ccc(O)c(CN2CCN(c3ccccc3)CC2)c1 | -16.3%
13 | Cn1c(O)c(C(=Nc2ccc(F)cc2)c2ccccc2)c(=O)n(C)c1=O | -2.27%
14 | Cc1ccccc1NC(=O)COC(=O)c1cc(C)n(C2CC2)c1C | 6.13%
15 | Fc1ccc(N2CCN(Cc3ccc4c(c3)OCO4)CC2)cc1 | 65.6% (active)
16 | COC(=O)C1=C(c2ccc(F)cc2OCc2ccccc2)C[C@@H]2CC[C@H]1N2C(=O)NCc1ccc(Cl)cc1 | -5.86%
17 | CN1CCC(N(C)Cc2cccnc2)CC1 | 11.8%
18 | COc1ccc(CNCCc2c[nH]c3ccccc23)cc1OC | 22.9%

Row | SMILES | inhibition
19 | Cc1ccc(C2CN(C)CC2C(=O)c2ccc(F)cc2)cc1 (stereo not given) | 70% (active)
20 | c1cncc(CNC2=NCCC2)c1 | -1.77%
21 | COC(=O)C1=C(c2cccc(OCc3ccccc3)c2)C[C@@H]2CC[C@H]1N2C(=O)NNCc1ccccc1 | -6.45%
22 | CCOC(=O)C1(CCc2ccccc2)CCN(Cc2ccco2)CC1 | 1.26%
23 | COc1ccccc1CN1CCN(C(=O)Cc2ccccc2)CC1 | -40.7%
24 | O=C(Cc1ccccc1[N+](=O)[O-])N1CCN(Cc2ccc3c(c2)OCO3)CC1 | -19.1%
25 | Oc1cc2c(cc1CN1CCN(c3ccccc3)CC1)OCO2 | 108% (active)
26 | Fc1cccc(F)c1CN1CCN(Cc2c(F)cccc2F)CC1 | -7.4%
27 | COC(=O)C1=C(c2cccc(OCc3ccccc3)c2)C[C@@H]2CC[C@H]1N2C(=O)NCc1ccc(Br)cc1 | -11.9%
28 | C[C@]12CC[C@H](O)C[C@H]1CC[C@@H]1C2CC[C@]2(C)[C@@H](C3=CC(=O)OC3)[C@@H](O)C[C@]12O (stereo not given in full) | 8.92%
29 | CN1CCC(OC(=O)c2cccc(F)c2)CC1 | 8.08%
30 | COC(=O)C1=C(c2ccc3ccccc3c2)C[C@@H]2CC[C@H]1N2C(=O)NCCO | -12.6%
31 | COC(=O)C1=C(c2ccc(Cl)c(C(F)(F)F)c2)C[C@@H]2CC[C@H]1N2C(=O)NC(C)C | -9.37%
32 | c1cncc(CNCCc2c[nH]c3ccccc23)c1 | 33% (active)
33 | CCc1cccc2c(C#N)cn(CC(=O)N3CCOCC3)c12 | -4.1%
34 | COC(=O)C1=C(c2ccc(F)cc2OCc2ccccc2)C[C@@H]2CC[C@H]1N2C(=O)NCc1ccc2[nH]ccc2c1 | 4.27%
35 | COc1ccc(CN2CCN(c3ccccc3F)CC2)c(OC)c1 | 76.4% (active)
